Data on 63 molecules can be found in PubChem BioAssay AID777 (Sanford-Burnham Center for Chemical Genomics, 2007).

Hit rate of the full screen: of about 96,000 compounds, about 19,000 (20%) were called active. The list is a sample of the results. A number with no mark means an inactive call.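 Rule for the calls: active = blocking of liver enzyme CYP2C9 beyond about 50% at 5 µM (limit read from the data); inactive = the rest.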

The assay deals with Cytochrome P450 2C9 (Homo sapiens) (UniProt P11712). Kind of assay: blockers of cytochrome P450 2C9 activity – biochemical, luminescence, ADME assay, primary screen (AID 777). The settings on record: CYP2C9 Supersomes, luciferin-H conversion, at 5 µM, active compounds read high.
Chain of Cytochrome P450 2C9 (Homo sapiens) (P11712 whole entry, looked up): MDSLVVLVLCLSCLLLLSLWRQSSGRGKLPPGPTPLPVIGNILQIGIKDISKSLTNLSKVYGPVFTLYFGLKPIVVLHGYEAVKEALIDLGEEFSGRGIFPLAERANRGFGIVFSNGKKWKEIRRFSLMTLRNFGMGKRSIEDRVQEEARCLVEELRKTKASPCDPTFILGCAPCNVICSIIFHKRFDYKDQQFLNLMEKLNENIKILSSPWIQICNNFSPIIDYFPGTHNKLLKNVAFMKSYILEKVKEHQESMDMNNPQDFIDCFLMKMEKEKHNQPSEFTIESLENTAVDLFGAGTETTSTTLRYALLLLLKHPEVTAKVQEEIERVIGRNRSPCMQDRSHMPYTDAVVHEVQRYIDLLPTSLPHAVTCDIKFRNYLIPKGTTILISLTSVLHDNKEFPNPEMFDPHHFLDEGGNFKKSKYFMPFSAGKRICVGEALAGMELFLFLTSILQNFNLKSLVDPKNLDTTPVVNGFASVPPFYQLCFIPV
Turning to `Cc1c(Cl)c([N+](=O)[O-])nn1Cc1ccc(C(=O)N/N=C\c2cc(Cl)ccc2O)o1`, the inhibition (commonly the drop in the measured response relative to a control, in per cent) is 41.2%.
For the molecule `COc1ccc(CNC2CCCCC2)cc1`, the inhibition was 2.3%.
`CS(=O)(=O)N(CC(=O)N1CCN(c2cccc(Cl)c2)CC1)c1ccccc1`: the inhibition was 54.7% (active).
As for `O=C1c2cccc3cccc(c23)N1CN1CCN(c2ccccn2)CC1`, the figure is -43%.
For `OCCN1CCOCCOCCN(CCO)CCN(CCO)CC1`, the inhibition was 12.8%.
Consider `O=C(NCN1CCN(CCO)CC1)c1cnccn1`, for which the inhibition is 10.7%.
In the case of `COc1cccc(N2C(=O)C3CCCN3C2c2ccc(F)cc2)c1` (stereo not drawn), the inhibition is -9.4%.
`O=c1[nH][nH]c(=O)c2cc(N3CCCC3)ccc12`: the inhibition is 2.6%.
As for `O=C(Nc1ccccc1)N1CCN(Cc2ccccc2)CC1`, the inhibition was 14.6%.
For the molecule `Clc1ccc(C=NC23CN4CN(CN(C4)C2)C3)cc1`, the inhibition is 1.1%.
For the molecule `O=C(NCc1ccco1)c1ccc(CS(=O)(=O)Cc2ccc(F)cc2)o1`, the inhibition is 40.7%.
As to `c1ccc(Nc2n[nH]nc2-c2ccccc2)cc1`, the inhibition was 28.9%.
With `CCc1ccccc1NC(=O)CSc1nnc([C@@H](NC(=O)OC(C)(C)C)C(C)CC)o1` (stereo partly drawn) the figure was 66.7% (active); with `CCc1cccc2c(C=C(C#N)C#N)cn(CC(=O)N3CCCCC3)c12`, 0%.
As to `COc1ccccc1Nc1ncc(C(C)=O)c(C)n1`, the inhibition was 18.7%.
As for `CC(=O)NC(Cc1ccc(F)cc1)C(=O)O` (stereo not drawn), the figure is 6.7%; as for `COc1ccc(-n2nnnc2SCC(=O)c2ccc(OC)c(OC)c2)cc1`, 45.6%.
With `CCn1c(SCC(=O)Nc2ccc(OC)c(OC)c2)nnc1-c1c[nH]c2ccccc12` the figure was 93.3% (active); with `O=C1c2ccccc2C(O)N1Cc1ccccc1Cl` (stereo not drawn), -6.9%; with `COn1c(=O)c(=O)n(OC)c2ccccc21`, 3.2%.
Turning to `Cc1ccc(S(=O)(=O)N(CC(=O)N/N=C/c2ccc(F)cc2)c2cccc3cccnc23)cc1`, the inhibition is 9.7%.
`O=c1c2ccccc2c(-c2ccc(Br)cc2)nn1Cc1ccccc1`: the inhibition is 21.5%.
Turning to `COc1cc(C2C3C(=O)N(c4ccccc4)C(=O)C3ON2c2ccccc2)ccc1O` (stereo not drawn), the inhibition was 69.1% (active).
Regarding `CCOC(=O)COc1ccc(Cl)cc1C1NC(=O)NC(C)=C1C(C)=O` (stereo not drawn), the inhibition is 44.9%.
As for `CCOC(=O)c1cc2ccccc2nc1C`, the figure is -27.3%; as for `Cc1ccc(OCC(=O)Nn2cnc3ccccc32)cc1`, 6.6%.
As for `CC(=O)C1C(c2ccc(Cl)cc2)NC(=O)NC1(O)C(F)(F)F` (stereo not drawn), the figure is -9.5%.
With `Cc1ccc(N2CCN(/N=C/c3cccs3)CC2)cc1` the figure was -7%; with `CCOC(=O)c1c(C2CC2)csc1NC(=O)CSCc1c(C)noc1C`, 65% (active).
For `CC(C)(C)Cc1nnc(NC(=O)c2cc(-c3ccccc3)nc3ccccc23)s1`, the inhibition is 11.3%.
On to `CCOC(=O)N1CCN(C(=O)COc2ccc(Cl)cc2C)CC1`, for which the inhibition is -15.4%.
As to `C[C@H](NC(=O)OC(C)(C)C)c1nnc(SCC(=O)Nc2ccc(Br)cc2)o1`, the inhibition is 50.7% (active).
With `Cc1cc(NCc2ccco2)n2c(nc3ccccc32)c1C#N` the figure was 20.4%; with `Cc1nc(CNS(=O)(=O)c2ccc(Oc3ccccc3)cc2)cs1`, 39.1%.
Turning to `CC1CCc2c(c3ccccc3[nH]c2=O)O1` (stereo not drawn), the inhibition is 35%.
As for `O=C(CCN1C(=O)C2C3C=CC(C3)C2C1=O)Nc1ccccc1F` (stereo not drawn), the figure is -2.2%; as for `CCOC(=O)CSC1=C(C#N)C(c2sccc2C)CC(=O)N1` (stereo not drawn), 54.8% (active).
With `Cc1cccc(C)c1NC1=NC(=S)N(c2ccc(N(C)C)cc2)C1(C)C`, the inhibition is -27.7%.
With `COc1ccc(OC)c(S(=O)(=O)N(C)CC(=O)N2CCN(c3ccccc3)CC2)c1` the figure was 78.3% (active); with `O=C(Nc1ccccc1)OCc1cn(-c2ccc(Cl)cc2)nn1`, 41.6%; with `COCCNS(=O)(=O)c1cc(Br)ccc1OC`, -13.7%.
With `COc1ccc(-c2cc(C(F)(F)F)nc(S(C)(=O)=O)n2)cc1OC` the figure was 4.2%; with `O=C(O)C1CC(=O)N(Cc2cccnc2)C1` (stereo not drawn), -22%.
With `COC(=O)c1ccc(OC(=O)c2nn(C)cc2Cl)c(OC)c1` the figure was 58.9% (active).
Regarding `C#CC(C)(C)NC(=O)CSc1nc2c(c(=O)n(C)c(=O)n2C)n1CCCC`, the inhibition is 23.7%.
As for `Cc1ccc(NS(=O)(=O)c2c(C)[nH]c(=O)[nH]c2=O)cc1C`, the figure is 4.6%; as for `CCNc1nc(SCCOc2ccccc2)nc(N(C)C)n1`, -4.3%.
`C#CCNc1nc(C(C)C)nc2c1nnn2Cc1ccccc1F`: the inhibition was 40.2%.
With `COc1ccc2c(c1)CCc1c(C(=O)N3CCCC3)noc1-2` the figure was -6.1%.
As to `COc1cccc(NC(=O)CN(C)S(=O)(=O)c2ccc(C)cc2)c1`, the inhibition is 19%.
As for `Cc1nnc(SCC(N)=O)n1CC1CCCO1` (stereo not drawn), the figure is 0.5%; as for `O=C(NCCCN1CCN(Cc2ccccc2)CC1)C1CCN(S(=O)(=O)N2CCCC2)CC1`, 1.8%.
As for `COc1ccc(CN(C(=O)c2cccs2)c2nccs2)cc1OC`, the inhibition is 99% (active).
As to `CCS(=O)(=O)Nc1ccc(C2=NN(S(=O)(=O)c3ccc(F)cc3)C(c3ccco3)C2)cc1` (stereo not drawn), the inhibition was 87.7% (active).
`O=C(c1cccs1)N1CCN(Cc2ccc3c(c2)OCO3)CC1`: the inhibition is 22.3%.
On to `N#Cc1ccc(C(c2nnnn2CCc2ccccc2)N2CCCCCC2)cc1` (stereo not drawn), for which the inhibition is 8.8%.
With `Cc1cc(NC(=O)CCC(=O)N(c2cccc(F)c2)C(C(=O)NC2CCCC2)c2ccncc2)no1` (stereo not drawn) the figure was 77.9% (active).
With `COc1ccccc1OCCC(=O)OCC(=O)NC(=O)NC(C)(C)C` the figure was 2.5%; with `Cc1ccc(Oc2nc3ccccc3n3c(C)nnc23)cc1`, 13.5%.
As for `Cc1nc(SCC(=O)Nc2cc(C)on2)c2c3c(sc2n1)CCCC3`, the figure is -1.7%; as for `Cc1ccc(C(C(=O)NC2CCCCC2)N(C(=O)c2csnn2)C2CC2)o1` (stereo not drawn), 26.6%; as for `Cc1ccc(S(=O)(=O)Nc2ccc3ncccc3c2)cc1`, 84.1% (active).
With `C=CCNC(=O)c1cc(-c2ccccc2O)on1`, the inhibition is -48.2%.
